According to PubChem BioAssay (EPA / NIEHS):
Active and inactive are the calls of the source. The calls were made as follows: active = hit-call score of the fitted dose curve at least 0.9, where 1 is the maximum; inactive = score below 0.9.

Tests used:
[1] = ATG_CRE_CIS: Attagene CIS-FACTORIAL HepG2 Assay for human cAMP Responsive Element (CRE) binding protein 3 (AID 2282926); settings: HepG2 CRE cis-reporter, Attagene multiplexed mRNA; actives raise or lower the signal
Procedure, shortened: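 Endogenous CRE-binding activity in HepG2 is reported through a cis-regulated transfected reporter. Following a day of exposure, mRNA levels are determined by reverse transcription PCR and fluorescent fragment analysis; fits run in both directions versus DMSO.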

[2] = target: CCAAT/enhancer-binding protein beta (Homo sapiens) (UniProt P17676); assay: ATG_C_EBP_CIS: Attagene CIS-FACTORIAL HepG2 Assay for human CCAAT/Enhancer Binding Protein (C/EBP) beta (AID 2282927); settings: HepG2 Attagene cis-factorial transcription factor reporter; actives raise or lower the signal
Procedure, shortened: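 RT-PCR/capillary electrophoresis fluorescence of reporter mRNA, 24 h post-dose, in HepG2 cells carrying transfected cis-promoter reporter units. Bidirectional curve fitting against DMSO baseline captures gain or loss of signal.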

[3] = ATG_CMV_CIS: Attagene CIS-FACTORIAL HepG2 Assay for human CMV (Internal Marker) (AID 2282928); settings: HepG2 CMV promoter reporter, transcription factor profiling; actives raise or lower the signal;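 also: endpoint acts as a background internal control marker rather than a target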
Procedure, shortened: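 After transient transfection of HepG2 with reporter transcription units driven by cis-regulatory promoters, cells receive test chemical for 24 h. Labeled reporter amplicons, digested with HpaI, are sized and quantified by capillary electrophoresis against DMSO.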

[4] = ATG_AP_2_CIS: Attagene CIS-FACTORIAL HepG2 Assay for human Activator Protein 2 (AP-2) (AID 2282932); settings: HepG2 AP-2 cis-reporter, Attagene transcription factor profiling; actives raise or lower the signal
Procedure, shortened: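 Bidirectional curve fitting against DMSO was applied to reporter mRNA signals from HepG2 cells 24 h after dosing. Cis-promoter reporter units, transiently transfected, were read by RT-PCR plus capillary electrophoresis.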

[5] = ATG_BRE_CIS: Attagene CIS-FACTORIAL HepG2 Assay for human Bone Morphogenetic Protein (BMP) Response Element (BRE) (AID 2282933); settings: HepG2 BMP response element reporter, Attagene transcription factor profiling; actives raise or lower the signal
Procedure, shortened: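 After a 24 h chemical treatment, transiently transfected HepG2 cells were lysed for RNA; reporter transcripts were quantified by fluorescent RT-PCR and capillary electrophoresis, normalised to DMSO.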

[6] = target: Transcription factor E2F1 (Homo sapiens) (UniProt Q01094); assay: ATG_E2F_CIS: Attagene CIS-FACTORIAL HepG2 Assay for human E2F Transcription Factor 1 (AID 2282935); settings: HepG2 Attagene cis-reporter, E2F reporter RNA transcripts; actives raise or lower the signal
Procedure, shortened: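 Multiplexed cis-reporter assay: HepG2, transient transfection, 24 h dosing, mRNA quantitation by labeled RT-PCR and CE.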

[7] = ATG_E_Box_CIS: Attagene CIS-FACTORIAL HepG2 Assay for human Enhancer Box (E-box) (AID 2282936); settings: HepG2 E-box cis-reporter transcription, actives raise or lower the signal
Procedure, shortened: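 Multiplexed CIS reporter system in transiently transfected HepG2 cells measures native transcription factor activity. Reporter RNA after 24 h exposure is profiled by RT-PCR-capillary electrophoresis.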

[8] = ATG_M_61_CIS: Attagene CIS-FACTORIAL HepG2 Assay for M61 Transcription Factor (Internal Marker) (AID 2282937); settings: HepG2 Attagene CIS-FACTORIAL M61 internal marker reporter; actives raise or lower the signal
Procedure, shortened: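 Readout: fluorescent reporter mRNA fragments resolved by capillary electrophoresis after RT-PCR. Transiently transfected human HepG2 cells carried MRTU constructs reporting endogenous TF activity; 24 h chemical exposure; gain or loss of signal fitted relative to DMSO.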

[9] = ATG_EGR_CIS: Attagene CIS-FACTORIAL HepG2 Assay for human Early Growth Response 1 (EGR1) (AID 2282938); settings: HepG2 Attagene CIS-FACTORIAL EGR reporter mRNA; actives raise or lower the signal
Procedure, shortened: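 Read-out: fluorescent reporter-mRNA fragments resolved by capillary electrophoresis after RT-PCR, 24 h post-dose in transiently transfected HepG2. Endogenous transcription-factor activity reported via cis-element-regulated reporter units; gain or loss fitted relative to DMSO.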

[10] = ATG_Ets_CIS: Attagene CIS-FACTORIAL HepG2 Assay for human Erythroblast Transformation Specific (ETS) (AID 2282941); settings: HepG2 ETS cis-reporter transcription, actives raise or lower the signal
Procedure, shortened: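 Human HepG2 hepatoma cells were transiently transfected with promoter-driven reporter constructs and treated for 24 hours. Reporter transcripts were quantified by RT-PCR with fluorescent primer extension; bidirectional curve fitting used DMSO as reference.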

[11] = ATG_FoxO_CIS: Attagene CIS-FACTORIAL HepG2 Assay for human Forkhead box O (FoxO) (AID 2282943); settings: HepG2 Attagene cis-reporter, FoxO element, mRNA; actives raise or lower the signal
Procedure, shortened: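 HepG2 cells transiently transfected with cis-promoter-driven multiple reporter transcription units; 24 h after chemical dosing, reporter mRNA quantified by RT-PCR, fluorescent primer extension, HpaI digestion and capillary electrophoresis. Bidirectional fitting versus DMSO baseline.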

[12] = ATG_GLI_CIS: Attagene CIS-FACTORIAL HepG2 Assay for human Zinc Finger Protein GLI1 (AID 2282945); settings: HepG2, Attagene cis-factorial reporter mRNA, GLI element; actives raise or lower the signal
Procedure, shortened: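 HepG2 cells transiently transfected with cis-promoter multiplexed reporter units report endogenous transcription factor activity. After 24 h chemical exposure, reporter mRNA was quantified by RT-PCR, 6-FAM labelling, HpaI digestion and capillary electrophoresis, with bidirectional fitting against DMSO.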

[13] = ATG_ISRE_CIS: Attagene CIS-FACTORIAL HepG2 Assay for human Interferon Regulatory Factor 1 (IRF1) binding to an Interferon-Stimulated Response Element (ISRE) (AID 2282948); settings: HepG2 ISRE cis-reporter (Attagene), mRNA transcription readout; actives raise or lower the signal
Procedure, shortened: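 Cell-based cis-reporter assay; HepG2; 24 h exposure; reporter mRNA by RT-PCR plus capillary electrophoresis fluorescence; activity in either direction scored relative to DMSO.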

[14] = ATG_M_32_CIS: Attagene CIS-FACTORIAL HepG2 Assay for M32 Transcription Factor (Internal Marker) (AID 2282949); settings: HepG2 Attagene cis-factorial M32 reporter, mRNA; actives raise or lower the signal;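 also: background control marker of the multiplexed CIS panel rather than a real target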
Procedure, shortened: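 Fluorescent capillary electrophoresis peaks of HpaI-digested, FAM-labelled RT-PCR reporter products give the signal. Source: transiently transfected human liver HepG2 cells, 24 h after chemical dosing; bidirectional fitting against DMSO.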

[15] = ATG_M_06_CIS: Attagene CIS-FACTORIAL HepG2 Assay for M06 Transcription Factor (Internal Marker) (AID 2282950); settings: HepG2 Attagene CIS-FACTORIAL M06 internal marker reporter; actives raise or lower the signal
Procedure, shortened: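 One of many multiplexed endpoints: HepG2 reporter mRNA after 24 h dosing, detected by RT-PCR and capillary electrophoresis fluorescence; gain or loss of signal analysed against DMSO.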

[16] = ATG_MRE_CIS: Attagene CIS-FACTORIAL HepG2 Assay for human Metal Responsive Element (MRE) (AID 2282954); settings: HepG2 MRE cis-reporter transcription, Attagene multiplex; actives raise or lower the signal
Procedure, shortened: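 Step one: transfect HepG2 with cis-regulated reporter units. Step two: dose 24 h. Step three: isolate RNA, RT-PCR, 6-FAM label, HpaI digest, capillary electrophoresis. Fit bidirectionally to DMSO.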

[17] = ATG_PXRE_CIS: Attagene CIS-FACTORIAL HepG2 Assay for human Pregnane X Receptor Element (PXRE) (AID 2282957); settings: HepG2 Attagene CIS-FACTORIAL PXRE reporter, mRNA; actives raise or lower the signal
Procedure, shortened: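 Cis-element reporter mRNA in human hepatoma HepG2 cells is measured 24 h post-dosing by RT-PCR, primer-extension labeling and capillary electrophoresis; gain or loss of signal is fitted relative to DMSO.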

[18] = ATG_Sox_CIS: Attagene CIS-FACTORIAL HepG2 Assay for human SRY-box transcription factor (SOX) (AID 2282960); settings: HepG2 Attagene cis-factorial SOX reporter, mRNA; actives raise or lower the signal
Procedure, shortened: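 Read-out: fluorescent RT-PCR products of SOX1-linked reporter transcripts resolved by capillary electrophoresis, fitted bidirectionally against DMSO. Transiently transfected HepG2 cells, 24 h after chemical exposure, endogenous transcription factor activity.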

[19] = target: Transcription factor Sp1 (Homo sapiens) (UniProt P08047); assay: ATG_Sp1_CIS: Attagene CIS-FACTORIAL HepG2 Assay for human Specificity Protein 1 (Sp1) (AID 2282961); settings: HepG2 Sp1 cis-reporter transcription, actives raise or lower the signal
Procedure, shortened: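 Read-out: fluorescence of 6-FAM-labeled, HpaI-digested RT-PCR products separated by capillary electrophoresis. HepG2 cells carried transfected cis-element reporter units and were exposed to chemicals for 24 h; gain or loss of signal fitted relative to DMSO.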

[20] = ATG_SREBP_CIS: Attagene CIS-FACTORIAL HepG2 Assay for human Sterol Regulatory Element Binding (SREBP) (AID 2282962); settings: HepG2 Attagene cis-factorial SREBP reporter, mRNA; actives raise or lower the signal
Procedure, shortened: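 mRNA induction of transfected cis-promoter reporters in HepG2 cells, 24 h post-dose. Detection: RT-PCR with 6-FAM-labelled products, HpaI digest, capillary electrophoresis. DMSO served as negative control and baseline.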

Measured: AC50

Transcription factor E2F1 (Homo sapiens), sequence (Q01094 whole entry, looked up): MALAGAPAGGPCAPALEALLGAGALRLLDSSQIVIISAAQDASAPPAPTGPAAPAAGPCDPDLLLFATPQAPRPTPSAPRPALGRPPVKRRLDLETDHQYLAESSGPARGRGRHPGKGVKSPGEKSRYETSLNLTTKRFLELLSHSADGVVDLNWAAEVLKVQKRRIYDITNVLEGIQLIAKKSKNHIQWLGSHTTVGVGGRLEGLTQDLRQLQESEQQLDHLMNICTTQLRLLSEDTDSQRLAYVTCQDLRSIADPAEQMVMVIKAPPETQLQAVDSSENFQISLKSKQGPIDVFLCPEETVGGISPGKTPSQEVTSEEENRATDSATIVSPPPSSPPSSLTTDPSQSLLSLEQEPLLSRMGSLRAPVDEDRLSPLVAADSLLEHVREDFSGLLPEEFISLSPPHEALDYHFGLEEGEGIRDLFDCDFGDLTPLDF
CCAAT/enhancer-binding protein beta (Homo sapiens), sequence (P17676 whole entry, looked up): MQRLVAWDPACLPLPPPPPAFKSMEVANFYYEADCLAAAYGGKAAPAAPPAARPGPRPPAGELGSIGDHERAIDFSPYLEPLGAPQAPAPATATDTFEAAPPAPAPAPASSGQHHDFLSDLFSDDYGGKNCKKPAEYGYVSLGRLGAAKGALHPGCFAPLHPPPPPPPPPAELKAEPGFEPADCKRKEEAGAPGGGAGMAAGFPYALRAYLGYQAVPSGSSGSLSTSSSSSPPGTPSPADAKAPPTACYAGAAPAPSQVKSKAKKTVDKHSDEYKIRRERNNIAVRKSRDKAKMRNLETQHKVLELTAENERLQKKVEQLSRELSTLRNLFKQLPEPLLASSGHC
Transcription factor Sp1 (Homo sapiens), sequence (P08047 whole entry, looked up): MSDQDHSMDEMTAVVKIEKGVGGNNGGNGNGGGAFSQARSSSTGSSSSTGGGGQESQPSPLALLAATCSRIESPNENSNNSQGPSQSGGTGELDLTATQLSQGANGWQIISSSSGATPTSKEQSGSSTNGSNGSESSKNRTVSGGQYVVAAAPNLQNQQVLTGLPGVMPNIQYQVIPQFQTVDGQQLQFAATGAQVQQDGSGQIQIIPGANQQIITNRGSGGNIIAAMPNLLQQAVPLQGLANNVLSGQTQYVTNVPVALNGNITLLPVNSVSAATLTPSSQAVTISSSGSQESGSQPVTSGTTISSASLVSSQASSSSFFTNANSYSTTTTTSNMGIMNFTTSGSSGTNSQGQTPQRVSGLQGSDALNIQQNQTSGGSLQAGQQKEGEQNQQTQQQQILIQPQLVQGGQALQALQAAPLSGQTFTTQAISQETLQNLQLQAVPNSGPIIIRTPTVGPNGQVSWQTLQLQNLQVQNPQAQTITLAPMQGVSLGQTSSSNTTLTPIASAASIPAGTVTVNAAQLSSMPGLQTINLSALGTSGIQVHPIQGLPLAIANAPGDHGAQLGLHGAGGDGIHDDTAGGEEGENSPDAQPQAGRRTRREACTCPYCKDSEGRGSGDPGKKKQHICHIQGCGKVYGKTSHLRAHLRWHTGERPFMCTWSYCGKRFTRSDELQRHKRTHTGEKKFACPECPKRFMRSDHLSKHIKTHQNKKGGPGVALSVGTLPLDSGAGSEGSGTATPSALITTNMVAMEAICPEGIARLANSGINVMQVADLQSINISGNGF

CCOC(=O)CC(=O)OCC
inactive: all assays above

CCCCOC(=O)COc1ccc(Cl)cc1Cl
inactive: all assays above

COC(=O)c1ccccc1
inactive: all assays above

C[C@H]1C[C@H]2[C@@H]3CCC4=CC(=O)C=C[C@]4(C)[C@@]3(F)[C@@H](O)C[C@]2(C)[C@@]1(O)C(=O)CO
active: [5] 73.3 µM | [9] 100 µM | [16] 80.1 µM | [17] 9.62 µM
inactive: all other assays above

CCCC[N+]1(C)CCCC1
inactive: all assays above

Nc1nnc(-c2ccc([N+](=O)[O-])o2)o1
inactive: all assays above

CCOC(=O)c1ccccc1
active: [2] 68.7 µM | [10] 180 µM | [13] 167 µM | [17] 100 µM | [19] 28 µM
inactive: all other assays above
